# Assay outcomes as filed in PubChem BioAssay.
# PAFAH2 FP inh = inhibitors of human PAFAH2 | Q99487 | recombinant PAFAH2, FP-rhodamine activity probe, fluorescence polarization | inhibition, % at 3.39 µM | 0.99% of 340,000 active;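 active = inhibition above the mean over all tested compounds plus 3 SD, cut at about 30% in these data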;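 also: inhibitors block probe labeling of enzyme so polarization drops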
# pPAFAH FP inh = pPAFAH (human) enzyme inhibition; inhibition, % at 3.39 µM; Q13093; 1.5% of 330,000 active; AID 463082; recombinant pPAFAH, FP-rhodamine probe fluorescence polarization;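 active = inhibition above the mean inhibition across the screen plus 3 SD, cut at about 25% in these data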;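 also: inhibitors block binding of the rhodamine activity-based probe so polarization drops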
# PAFAH1B3 inh = inhibitors of human PAFAH1B3; Q15102; recombinant PAFAH1B3, FP-rhodamine probe, fluorescence polarization; inhibition, % at 3.39 µM; 0.28% of 340,000 active; AID 492972;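 active = inhibition above the screen-wide average of all tested compounds plus 3 SD, cut at about 25% in these data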
# Target sequence (Q15102 whole entry, looked up): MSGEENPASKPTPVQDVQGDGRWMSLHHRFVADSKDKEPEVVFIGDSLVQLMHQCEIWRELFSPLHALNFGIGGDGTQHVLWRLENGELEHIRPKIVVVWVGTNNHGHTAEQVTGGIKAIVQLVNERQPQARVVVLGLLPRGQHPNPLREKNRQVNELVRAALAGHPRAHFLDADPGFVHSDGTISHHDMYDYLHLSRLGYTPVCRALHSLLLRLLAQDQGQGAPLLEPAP
# ATG4B inh = ATG4B (human) cysteine protease inhibition; Q9Y4P1; ATG4B cleavage of LC3-PLA2, NBD-HPC fluorescence, 1 h; inhibition, % at 8.33 µM; 0.51% of 340,000 active; in the data active = inhibition above about 40%
# Target sequence (Q9Y4P1 whole entry, looked up): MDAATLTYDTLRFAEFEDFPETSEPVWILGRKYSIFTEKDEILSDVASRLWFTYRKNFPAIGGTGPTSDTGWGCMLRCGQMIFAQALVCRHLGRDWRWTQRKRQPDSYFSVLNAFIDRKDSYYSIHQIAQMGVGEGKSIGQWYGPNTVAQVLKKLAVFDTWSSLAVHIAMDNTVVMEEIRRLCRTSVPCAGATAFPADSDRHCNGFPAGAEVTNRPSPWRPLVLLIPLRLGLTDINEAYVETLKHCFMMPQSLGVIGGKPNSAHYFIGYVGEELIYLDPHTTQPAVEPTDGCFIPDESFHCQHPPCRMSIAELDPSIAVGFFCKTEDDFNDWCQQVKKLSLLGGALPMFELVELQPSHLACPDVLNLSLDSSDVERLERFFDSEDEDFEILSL
# PAFAH1B2 FP inh = blocks human PAF acetylhydrolase 1b catalytic subunit 2. recombinant PAFAH1B2, FP-rhodamine activity probe, fluorescence polarization. inhibition, % at 3.39 µM. 1.2% of 340,000 active;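 active = inhibition above the mean of all tested compounds plus 3 SD, cut at about 24% in these data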
# DAGLB inhibitor = blocks human DAGLB lipase activity; Q8NCG7; HEK293T DAGLB membrane lysate, EnzChek fluorogenic substrate; inhibition, % at 5.17 µM; 0.059% of 340,000 active; AID 504411; in the data active = inhibition above about 34%
# Numbers stand for hits; 0 = inactive; - = not tested or not shown. Sampled rows, rich in hits. Any-hit rate of the full collection: about 3%.
SMILES,PAFAH2 FP inh,pPAFAH FP inh,PAFAH1B3 inh,ATG4B inh,PAFAH1B2 FP inh,DAGLB inhibitor
CC(C)(C)c1ccc(/C=N/OCC(=O)NCc2ccccc2)cc1,0,0,0,0,0,0
COc1cc(OC)c(OC)cc1/C=N/Nc1nc2ccccc2[nH]1,0,0,0,0,0,0
CCC(=O)c1ccc(OCC(=O)NCC2COc3ccccc3O2)cc1 (stereo not drawn),0,0,0,0,0,0
O=C(CN1C(=O)S/C(=C\c2ccc(Cl)cc2)C1=O)NNC(=O)c1ccccc1O,0,29,0,0,0,0
O=C(NCc1ccccc1F)c1cccs1,0,0,0,0,0,0
CC(C)(C)c1ccc(C(=O)NCCC(=O)NNC(=O)COc2ccccc2F)cc1,0,0,0,0,25,0
COc1ccc(C(=O)N2CCC(n3nccc3NC(=O)C3CCOC3)CC2)cc1 (stereo not drawn),0,0,0,0,0,0
Cc1[nH]c2ccccc2c1C(=O)C(=O)NC1CC1,0,28,0,0,0,0
COc1cc(CNc2ccc(N3CCN(C(C)=O)CC3)cc2)ccc1OCc1ccc(F)cc1,0,31.0,0,0,0,0
O=C(NCCCNC(=O)c1ccc(F)cc1)c1ccc(F)cc1,0,0,0,0,0,0
O=C(COc1c(Br)cc(Br)c2cccnc12)Nc1ccccc1F,0,30,0,0,0,0
CN(C)c1nc(OCCNC(=O)Nc2ccc(Cl)cc2)nc(N(C)C)n1,0,25,0,0,0,0
Nc1ccc(N)c(C(=O)O)c1,66,34,69,0,47,0
O=C(Nc1cccc(F)c1)c1ccc2c(c1)OCO2,0,0,0,0,0,0
CC(C)(C)OC(=O)NCCCC1=CC2=CC(=O)C(C)(OC(=O)c3ccc(Cl)nc3)C(=O)C2=CO1 (stereo not drawn),-,40.4,-,-,-,-
CC1=C(C(=O)OCCc2ccccc2)C(c2ccsc2)NC(=O)N1C (stereo not drawn),0,28,0,0,68,0
NC(=O)c1ccc(NC(=O)COC(=O)c2ccc3c(c2)OCO3)cc1,0,0,0,0,0,0
Cc1ccc(/C=N\NC(=O)C2CN(S(=O)(=O)c3ccccc3)CCN2S(=O)(=O)c2ccccc2)cc1 (stereo not drawn),0,0,0,0,0,0
O=S(=O)(O)c1ccc(O)c2cc(Nc3ccccc3)ccc12,89.2,-,76.2,0,57.6,0
CCOC(=O)C1CCCN(CC(=O)Nc2nccs2)C1 (stereo not drawn),0,28,0,0,0,0
O=C(NCCc1ccccc1)c1ccccc1Cl,0,0,0,0,0,0
CCOC(=O)c1ccccc1NC(=O)COC(=O)CN1C(=O)NC2(CCCC2)C1=O,0,0,0,0,0,0
CCOc1ccccc1NC(=O)COC(=O)CN1C(=O)NC(C)(C)C1=O,0,0,0,0,0,0
O=c1[nH]n2c(=O)c3c([nH]c2c1N=Nc1cccc(Cl)c1)CCCC3,30.4,30.9,0,0,34.1,0
CC(C)(C)c1ccc(-n2ncc3c2CCCC3NC(=O)c2cnccn2)cc1 (stereo not drawn),0,0,0,0,0,0
SMILES,PAFAH2 FP inh,pPAFAH FP inh,PAFAH1B3 inh,ATG4B inh,PAFAH1B2 FP inh,DAGLB inhibitor
CC(C)Cn1c(-c2cc([N+](=O)[O-])ccc2Cl)nc2c1c(=O)[nH]c(=O)n2Cc1ccccc1,0,25,0,0,0,0
COc1ccc(CCC(=O)Nc2ccccc2C(F)(F)F)cc1,0,0,0,0,0,0
Cc1nn(-c2ccccc2)c(C)c1NC(=O)COC(=O)Cc1cccc(C(F)(F)F)c1,0,0,0,0,0,0
COCOc1ccc(C=O)c(O)c1,0,0,0,0,0,0
O=C(C=C1SCCS1)/C=C/c1ccco1,0,24.6,0,0,0,0
Cc1cc(C(=O)OCC(=O)Nc2cccnc2Cl)c2ccccc2n1,0,0,0,0,0,0
CCCCCCCCN1[C@@H](CC(=O)OC)c2cc(F)ccc2S1(=O)=O,0,0,0,0,0,0
COc1ccc(/C=N\NC(=O)c2cc(O)c(O)c(O)c2)cc1CN1CCN(c2ccc(F)cc2)CC1,0,30,0,0,0,0
CN1CCN(NC(=O)c2cc(S(=O)(=O)Nc3ccc(Cl)cc3)ccc2Cl)CC1,0,0,0,0,0,0
Nc1nc(SCC(=O)Nc2ccc(Cl)cn2)n[nH]1,0,0,0,0,0,0
Cc1ccc(NC(=O)COC(=O)c2cc(=O)c3cc(F)ccc3o2)cc1,0,-,0,0,0,0
CCCCCCCCN1[C@@H](CC(=O)O)c2cc(C(F)(F)F)ccc2S1(=O)=O,0,0,0,0,27.3,0
OCc1nc2ccccc2n1CCCOc1ccc(Br)cc1,0,31,0,0,0,0
C=CCn1c(SCC(=O)c2ccc(O)c(O)c2)nnc1-c1cccc(Cl)c1,39.0,28.5,0,0,0,0
CC1(OC(=O)CCc2ccccc2)C(=O)C=C2C=C(c3ccc(C#N)cc3)N(c3ccccc3)C=C2C1=O (stereo not drawn),0,0,0,0,0,0
O=C(NC(n1ccc(=O)[nH]c1=O)C(Cl)(Cl)Cl)C12CC3CC(CC(C3)C1)C2 (stereo not drawn),0,0,0,0,27,0
CCOc1cc(CNCc2ccccc2)ccc1OCc1ccc(Cl)cc1,0,0,0,0,0,0
O=C(N/N=C/c1ccc([N+](=O)[O-])o1)c1cc2ccccc2o1,0,30.4,0,0,0,0
CCOC(=O)N1CCC(=NNC(=O)c2cc3ccccc3cc2O)CC1,0,27.0,0,0,0,0
O=C(O)c1cc(NS(=O)(=O)c2cccs2)cc(NS(=O)(=O)c2cccs2)c1,0,0,0,0,25.5,0
O=C(Cn1cc(SCc2ccc(F)cc2)c2ccccc21)N1CCOCC1,0,0,0,0,0,0
Cc1c(O)ccc(/C(Cc2ccc3ccccc3n2)=N\O)c1O,0,0,53,0,29,0
CN(CCC#N)C(=O)COC(=O)c1ccccc1OCc1ccccc1Cl,0,0,0,0,0,0
COCCCNC(=O)c1cccc(S(=O)(=O)N2CC3(C)CC2CC(C)(C)C3)c1 (stereo not drawn),0,0,0,0,0,0
NS(=O)(=O)c1cc(C(=O)OCC(=O)Nc2ccc3c(c2)OCO3)ccc1Cl,0,0,0,0,0,0
COC(=O)CC1C(=O)NCCN1C(=O)CSc1nnnn1-c1ccc(OC)cc1 (stereo not drawn),0,0,0,0,0,0
O=S(=O)(Nc1ccc(Br)cc1)c1cccc(NS(=O)(=O)c2cccs2)c1,43.3,-,0,0,74.7,0
CN1CC=C2C(C#N)=C(N)C(C#N)(C#N)[C@H](c3ccoc3)[C@H]2C1,0,32,0,0,0,0
COc1ccc(C(C)=O)c(Oc2cc(NN3CCCCC3)c([N+](=O)[O-])cc2[N+](=O)[O-])c1,0,0,0,0,0,0
CC1(OC(=O)c2ccco2)C(=O)C=C2C=C(C3CC3)OC=C2C1=O (stereo not drawn),0,28,0,0,0,0
